# Potency and affinity values are given separately. Calls of active or inactive are those of the source. Where a call stands in place of a potency, no number is given. Cut-off not given; nearly all actives show IC50 up to about 0.98 µM.
# Molecular target: Calcium-dependent protein kinase 1 (Plasmodium falciparum (isolate 3D7)) (UniProt P62344)
# Assay: PfCDPK1 kinase inhibitors, biochemical, TCAMS library (AID 1159585);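 further: inhibitors leave more ATP so luminescence rises with inhibition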
# Conditions: recombinant PfCDPK1, Kinase-Glo ATP depletion luminescence
# Chain of Calcium-dependent protein kinase 1 (Plasmodium falciparum (isolate 3D7)) (P62344 whole entry, looked up): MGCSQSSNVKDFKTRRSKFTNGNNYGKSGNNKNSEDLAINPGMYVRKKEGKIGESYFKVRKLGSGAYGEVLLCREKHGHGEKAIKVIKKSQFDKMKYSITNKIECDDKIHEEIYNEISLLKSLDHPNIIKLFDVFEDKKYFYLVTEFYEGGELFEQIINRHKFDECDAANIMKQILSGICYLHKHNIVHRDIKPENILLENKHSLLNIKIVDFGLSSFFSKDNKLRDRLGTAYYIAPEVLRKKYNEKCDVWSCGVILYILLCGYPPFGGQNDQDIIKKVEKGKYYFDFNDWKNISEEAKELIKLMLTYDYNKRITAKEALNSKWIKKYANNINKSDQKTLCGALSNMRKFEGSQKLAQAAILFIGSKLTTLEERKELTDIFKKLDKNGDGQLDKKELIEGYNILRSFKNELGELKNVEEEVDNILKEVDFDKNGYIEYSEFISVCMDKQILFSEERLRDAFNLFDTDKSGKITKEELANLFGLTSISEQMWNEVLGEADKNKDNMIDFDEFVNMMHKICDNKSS
row,Structure (SMILES),outcome
1,NC(=NCCc1ccccc1Cl)c1ccc2ccccc2c1,inactive
2,CCOC(=O)c1cncc(/C=C/c2cc(C)cnc2N)c1,inactive
3,O=[N+]([O-])c1cccc(CNCC2CCN(Cc3ccc(C(F)(F)F)cc3)CC2)c1,inactive
4,CCOC(=O)COc1cccc(CNc2ccc3nc(N)nc(N)c3c2)c1,inactive
5,CS(=O)(=O)c1ccc(CCNCc2ccc(-c3ccc(CN(C(=O)C4CCCC4)C4CCN(Cc5ccccc5)CC4)cc3)nc2)cc1,inactive
6,CNS(=O)(=O)CCNCc1ccc(-c2ccc3ncnc(Nc4ccc(OCc5ccccc5)cc4)c3c2)o1,inactive
7,CC(C)c1ccc(NC(=O)c2ccc(C(=O)NCC3CCN(CC4CCCCC4)CC3)cc2)cc1,inactive
8,CCCNCc1ccc(-c2ccc(CN(CCOC)C(=O)c3cscn3)cc2)nc1,inactive
9,CCNc1cc(C(=O)N[C@@H](Cc2ccccc2)[C@H](O)CN[C@H](C)C(C)(C)C)cc(N2CCCCS2(=O)=O)c1,inactive
10,O=C(Nc1ccc(C(=O)N2CCN(CCN3CCN(c4cccc(C(F)(F)F)c4)CC3)CC2)cc1)c1ccc(C(F)(F)F)cc1,inactive
11,O=C(/C=C/c1ccc(Cl)c(Cl)c1)N1CCN(C(=O)Nc2ccc(C(F)(F)F)cc2)CC1,inactive
12,Cc1[nH]c(C)c(-c2ccc(-c3ccc(F)cc3)nc2)c(=O)c1Br,inactive
13,Cc1nc(N)nc(N)c1OCCCOc1ccccc1Br,inactive
14,FC(F)(F)c1ccc2nc(-c3cccc(-c4ccc(CNCC5CCCO5)cc4)c3)[nH]c2c1 (stereo not drawn),inactive
15,Cc1noc(C)c1-c1cccc(CNCc2ccc(-c3ccc(-c4nc5c(C)cccc5[nH]4)cc3)cc2)c1,inactive
16,Cc1cc(C2CCN(CCCCNC(=O)c3ccc(-c4ccc(C(F)(F)F)cc4)cc3)CC2)c(C)cc1OCCO,inactive
17,COC(=O)c1cccc(CN(CCC(O)(C(F)(F)F)C(F)(F)F)C(=O)CC2CCCC2)c1,inactive
18,Cc1[nH]c(C)c(-c2ccc(-c3ccccc3C(F)(F)F)nc2)c(=O)c1Br,inactive
19,CCNc1cc(C(=O)N[C@@H](Cc2ccccc2)[C@H](O)CNCc2cc(C#N)ccc2OC)cc(N2CCCC2=O)c1,inactive
20,CO/C(=C\C=C\c1cc2cc(Cl)c(Cl)cc2[nH]1)C(=O)NCCCNC12CC3CC(CC(C3)C1)C2,inactive
21,O=c1[nH]c2ccc(Nc3nccc(NCCc4ccccc4)n3)cc2[nH]1,inactive
22,COc1ccc2nccc([C@@H](O)CN3CCC(NCc4ccc5c(c4)NC(=O)CO5)CC3)c2c1,inactive
23,CCOC(=O)c1ccc(NC(=O)Nc2ccc(-c3ccc(-c4nc5ccc(C(F)(F)F)cc5[nH]4)cc3)cc2)cc1,inactive
24,Cc1cccc2[nH]c(-c3ccc(-c4cccc(CN5CCCC5CN)c4)cc3)nc12 (stereo not drawn),inactive
25,COc1ccc(NC(=O)/C=C/c2ccccc2Cl)cc1OCCN1CCC(N2CCCCC2)CC1,inactive
26,COc1cc(C2=NN(S(=O)(=O)c3c(Cl)cc(Cl)cc3Cl)CCCC2)ccc1Cl,inactive
27,CC(C)NCc1ccc(-c2cccc(NC(=O)c3ccc(F)cc3)c2)cc1,inactive
28,CCCc1ccc(C(=O)N2[C@@H](c3nccs3)[C@@H](C(N)=O)C[C@@]2(CC(C)C)C(=O)O)cc1,inactive

# — PubChem BioAssay
